According to PubChem BioAssay:
Activity calls are given as the source filed them. Unless noted, the rule behind the calls is not given here.

Experiments:
[1] = test system: Wnt5a (protein binding on small-molecule microarray); assay: small molecules binding Wnt5a protein – biophysical, small-molecule microarray, 635/667 nm fluorescence, primary screen (AID 1142); conditions: 635 nm fluorescence, higher = more signal;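 note: fluorescence read at 667 nm with signal to noise per printed feature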
[2] = ATP-based viability of Huh7 replicon cells – cell-based, CellTiter-Glo luminescence, basal, 48 h, cytotoxicity control for HCV replication inhibitor project, primary screen (AID 1143); conditions: higher = more signal, called active from +8 up or from −8 down;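 note: Huh7 hepatoma cells carrying a hepatitis C replication reporter with no stimulus; test concentration not given here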
[3] = Pseudomonas biofilm growth suppression – PAO1 strain, BacTiter-Glo luminescence, LB-PBS, primary screen (AID 1144); conditions: P. aeruginosa PAO1 biofilm, 12 h, higher = more signal
[4] = basal CRE-LacZ reporter activity in PC12 – cell-based, unstimulated, primary screen (AID 1145); conditions: no forskolin, luminescence, 4.5 h, higher = more signal, called active from +8 up or from −8 down
[5] = forskolin-driven CRE-LacZ activity in PC12 – cell-based, CRE-LacZ reporter, forskolin-stimulated, primary screen (AID 1146); conditions: luminescence, 4.5 h, higher = more signal, called active from +8 up or from −8 down;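 note: PC12 cells with 6xCRE LacZ reporter stimulated by forskolin 10 µM; beta-galactosidase reporter signal reflecting CREB driven transcription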
[6] = target: Streptavidin (Streptomyces avidinii) (UniProt P22629); assay: compounds binding control protein streptavidin – biophysical, small-molecule microarray, 635/667 nm fluorescence, artefact control for SMM compound annotation, primary screen (AID 1147); conditions: higher = more signal;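 note: signal reflects streptavidin binding to arrayed compounds as a control protein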
Streptavidin (Streptomyces avidinii), sequence (P22629 whole entry, looked up): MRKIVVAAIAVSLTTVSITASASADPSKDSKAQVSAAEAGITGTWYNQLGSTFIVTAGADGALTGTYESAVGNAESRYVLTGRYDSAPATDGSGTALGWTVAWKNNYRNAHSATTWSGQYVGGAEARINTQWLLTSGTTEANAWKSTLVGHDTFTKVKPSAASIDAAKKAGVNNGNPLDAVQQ

[7] = probe aInhba binding on compound microarray – biochemical, small-molecule microarray, 635/667 nm fluorescence, primary screen (AID 1148); conditions: higher = more signal;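 note: score merges 667nm spot fluorescence with signal-to-noise for antibody binding to printed compounds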
[8] = target: Torsin-1A (Homo sapiens) (UniProt O14656); assay: TOR1A wild-type binding on microarray – cell lysate, small-molecule microarray, lysate, 635/667 nm, primary screen (AID 1149); conditions: COS7 hTOR1A-WT lysate, 635 nm fluorescence, higher = more signal
Torsin-1A (Homo sapiens), sequence (O14656 whole entry, looked up): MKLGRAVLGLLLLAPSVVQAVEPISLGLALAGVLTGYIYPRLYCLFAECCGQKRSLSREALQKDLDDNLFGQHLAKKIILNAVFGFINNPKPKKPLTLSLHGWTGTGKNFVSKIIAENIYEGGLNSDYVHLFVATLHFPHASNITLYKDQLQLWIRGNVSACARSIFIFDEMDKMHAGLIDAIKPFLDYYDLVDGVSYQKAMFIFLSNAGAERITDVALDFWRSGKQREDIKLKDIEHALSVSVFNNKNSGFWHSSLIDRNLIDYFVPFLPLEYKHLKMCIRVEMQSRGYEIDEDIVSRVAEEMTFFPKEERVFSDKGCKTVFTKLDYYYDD

[9] = target: Torsin-1A (Homo sapiens) (UniProt O14656); assay: torsin A mutant lysate binding on microarrays – cell lysate, small-molecule microarray, COS7 lysate, 635/667 nm fluorescence, primary screen (AID 1150); conditions: COS7 hTOR1A mutant lysate, 635 nm fluorescence, higher = more signal;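 note: score pools 667 nm emission and signal to noise measuring lysate protein binding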
[10] = test system: Sonic hedgehog protein (Shh); assay: Sonic hedgehog microarray binding compounds – biochemical, small-molecule microarray, 635/667 nm fluorescence, primary screen (AID 1151); conditions: 635 nm fluorescence, higher = more signal;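 note: Shh protein binding to compounds spotted on small-molecule microarray slides; score combines spot fluorescence intensity with signal-to-noise across triplicate slides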
[11] = optical density shifts of acrAB sulA E. coli – strain DRC41, OD650, 48 h, E. coli filamentation inducer project, primary screen (AID 1152); conditions: higher = more signal, called active from +8 up or from −8 down;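 note: E. coli MC1000 strain DRC41 lacking acrAB efflux pump and sulA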
[12] = probe aLefty1 binding on compound microarray – biochemical, small-molecule microarray, 635/667 nm fluorescence, primary screen (AID 1153); conditions: higher = more signal;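 note: score merges spot fluorescence with signal-to-noise ratio from the scanned slide images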
[13] = plasmodial surface anion channel blockers, osmotic lysis – cell-based, P. falciparum Indochina, OD700, 1 h, primary screen (AID 1154); conditions: P. falciparum Indochina infected RBC osmotic lysis, higher = more signal, called active from +8 up or from −8 down
[14] = plasmodial surface anion channel blockers, osmotic lysis – cell-based, P. falciparum Indochina, OD700, 2 h, primary screen (AID 1155);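 note: lysis reports solute entry through the parasite surface anion channel PSAC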; conditions: P. falciparum Indochina infected erythrocytes, higher = more signal, called active from +8 up or from −8 down
[15] = changes in parasitized red cell lysis, either direction – P. falciparum Indochina, OD700, 3 h, PSAC antagonist project, primary screen (AID 1156); conditions: P. falciparum-infected erythrocytes, osmotic lysis, higher = more signal, called active from +8 up or from −8 down
[16] = plasmodial surface anion channel blockers, osmotic lysis – cell-based, P. falciparum Indochina, OD700, 18 h, primary screen (AID 1157); conditions: P. falciparum Indochina infected erythrocytes, osmotic lysis OD700, 18 h; higher = more signal, called active from +8 up or from −8 down
[17] = S6 kinase pathway phospho-S6 level changes – cell-based, A549, cytoblot, luminescence, serum-stimulated, primary screen (AID 1158); conditions: 5 h, higher = more signal;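 note: serum-stimulated A549 lung adenocarcinoma cells; signal is phosphorylated S6 detected by cytoblot immunostaining with HRP secondary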
[18] = target: NADPH oxidase 2 (Homo sapiens) (UniProt P04839); assay: compounds shifting NOX2 Amplex Red fluorescence – cell-based, HEK293-NOX2, PMA-stimulated, NOX inhibitor project, primary screen (AID 1159); conditions: 45 min, higher = more signal, called active from +8 up or from −8 down; note: test concentration not given here
NADPH oxidase 2 (Homo sapiens), sequence (P04839 whole entry, looked up): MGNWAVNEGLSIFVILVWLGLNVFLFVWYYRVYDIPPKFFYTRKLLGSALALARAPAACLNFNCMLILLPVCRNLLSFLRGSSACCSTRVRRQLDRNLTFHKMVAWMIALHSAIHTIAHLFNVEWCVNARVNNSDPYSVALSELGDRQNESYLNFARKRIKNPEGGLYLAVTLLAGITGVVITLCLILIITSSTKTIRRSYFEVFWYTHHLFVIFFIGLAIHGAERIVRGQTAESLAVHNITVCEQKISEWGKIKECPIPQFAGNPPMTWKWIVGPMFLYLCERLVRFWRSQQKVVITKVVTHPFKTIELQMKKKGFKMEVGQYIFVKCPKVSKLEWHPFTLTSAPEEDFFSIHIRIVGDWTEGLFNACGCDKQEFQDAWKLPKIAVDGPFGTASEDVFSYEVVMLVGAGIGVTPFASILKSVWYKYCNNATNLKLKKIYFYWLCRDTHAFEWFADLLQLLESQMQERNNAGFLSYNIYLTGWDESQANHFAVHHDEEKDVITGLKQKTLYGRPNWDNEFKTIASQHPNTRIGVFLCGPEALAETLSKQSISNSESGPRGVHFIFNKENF

[19] = target: NADPH oxidase 4 (Homo sapiens) (UniProt Q9NPH5); assay: compounds shifting NOX4 Amplex Red fluorescence – cell-based, HEK293-NOX4, tetracycline-induced, NOX inhibitor project, primary screen (AID 1160); conditions: HEK293-NOX4, Amplex Red H2O2 fluorescence, 45 min; higher = more signal, called active from +8 up or from −8 down
NADPH oxidase 4 (Homo sapiens), sequence (Q9NPH5 whole entry, looked up): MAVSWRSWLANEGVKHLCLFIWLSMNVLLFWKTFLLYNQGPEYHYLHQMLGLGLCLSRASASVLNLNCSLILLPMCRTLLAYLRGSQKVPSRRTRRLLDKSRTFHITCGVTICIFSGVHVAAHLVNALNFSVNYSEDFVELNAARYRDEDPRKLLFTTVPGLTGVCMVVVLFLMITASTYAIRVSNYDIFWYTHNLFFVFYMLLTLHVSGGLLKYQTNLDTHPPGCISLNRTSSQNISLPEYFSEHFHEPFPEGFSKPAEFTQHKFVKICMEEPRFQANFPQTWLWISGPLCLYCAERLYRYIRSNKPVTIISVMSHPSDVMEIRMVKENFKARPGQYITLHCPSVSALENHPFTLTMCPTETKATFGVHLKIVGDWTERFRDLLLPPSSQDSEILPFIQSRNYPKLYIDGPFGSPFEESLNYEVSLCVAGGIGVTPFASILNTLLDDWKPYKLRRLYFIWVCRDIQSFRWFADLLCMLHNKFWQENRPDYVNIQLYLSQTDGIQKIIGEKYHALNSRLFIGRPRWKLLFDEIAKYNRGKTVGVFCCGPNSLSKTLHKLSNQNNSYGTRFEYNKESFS

[20] = target: NADPH oxidase 5 (Homo sapiens) (UniProt Q96PH1); assay: compounds shifting NOX5 Amplex Red fluorescence – cell-based, HEK293-NOX5, NOX inhibitor project, primary screen (AID 1161); conditions: HEK293-NOX5, ionomycin, 45 min, higher = more signal
NADPH oxidase 5 (Homo sapiens), sequence (Q96PH1 whole entry, looked up): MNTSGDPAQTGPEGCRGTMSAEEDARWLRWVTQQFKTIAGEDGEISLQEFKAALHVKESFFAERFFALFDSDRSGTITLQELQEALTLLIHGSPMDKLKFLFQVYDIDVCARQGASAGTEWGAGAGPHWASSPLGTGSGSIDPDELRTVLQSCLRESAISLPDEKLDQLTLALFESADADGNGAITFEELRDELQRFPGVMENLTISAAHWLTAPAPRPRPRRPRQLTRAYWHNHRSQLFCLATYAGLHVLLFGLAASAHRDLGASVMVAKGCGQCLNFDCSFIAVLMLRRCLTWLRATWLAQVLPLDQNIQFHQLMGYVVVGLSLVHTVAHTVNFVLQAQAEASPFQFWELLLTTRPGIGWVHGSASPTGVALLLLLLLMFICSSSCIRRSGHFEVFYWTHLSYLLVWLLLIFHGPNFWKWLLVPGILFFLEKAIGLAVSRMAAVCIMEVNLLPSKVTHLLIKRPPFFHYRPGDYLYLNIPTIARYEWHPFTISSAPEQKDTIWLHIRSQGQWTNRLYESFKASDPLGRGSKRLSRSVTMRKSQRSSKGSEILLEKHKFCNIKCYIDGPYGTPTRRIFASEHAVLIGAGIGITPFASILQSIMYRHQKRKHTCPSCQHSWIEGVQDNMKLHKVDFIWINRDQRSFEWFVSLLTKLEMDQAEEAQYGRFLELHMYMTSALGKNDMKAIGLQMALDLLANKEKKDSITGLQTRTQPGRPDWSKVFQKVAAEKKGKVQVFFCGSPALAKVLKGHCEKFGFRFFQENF

| SMILES | composite z-score [1] | z-score [2] | z-score [3] | z-score [4] | z-score [5] | composite z-score [6] | composite z-score [7] | composite z-score [8] | composite z-score [9] | composite z-score [10] | z-score [11] | composite z-score [12] | z-score [13] | z-score [14] | z-score [15] | z-score [16] | z-score [17] | z-score [18] | z-score [19] | z-score [20] |
| --- | --- | --- | --- | --- | --- | --- | --- | --- | --- | --- | --- | --- | --- | --- | --- | --- | --- | --- | --- | --- |
| O=C1c2ccccc2[C@@]2(Cc3ccccc3N(Cc3ccccc3)C2=O)[C@H](c2ccc(CO)cc2)N1Cc1ccccc1C(F)(F)F | -0.373 | 0.174 (inactive) | 1.18 (inactive) | -0.116 (inactive) | 0.172 (inactive) | -0.896 | -0.128 | -0.916 | -0.0921 | -1.45 | 0.165 (inactive) | 0.152 | 1.92 (inactive) | -0.0022 (inactive) | 0.678 (inactive) | -0.112 (inactive) | -0.106 | -2.24 (inactive) | 0.148 (inactive) | 1.77 |
| COC(=O)[C@@]1(Cc2ccc(OC)cc2)[C@H]2c3cc(C(=O)N4CCCC4)n(CCc4ccccn4)c3C[C@H]2CN1C(=O)c1ccccc1 | -0.249 | -0.784 (inactive) | -0.304 (inactive) | 0.201 (inactive) | 0.404 (inactive) | 0.698 | -0.0332 | -0.166 | 1.1 | 0.429 | -1.76 (inactive) | 0.496 | 1.15 (inactive) | 0.453 (inactive) | 0.924 (inactive) | 0.518 (inactive) | 0.958 | 0.48 (inactive) | -2.11 (inactive) | -3.82 |
| C=CC[C@]1(C(=O)O)N=C(c2ccc(OCCCO)cc2)O[C@H]1c1ccccc1CN=[N+]=[N-] | 0.0194 | 0.101 (inactive) | 0.874 (inactive) | 0.274 (inactive) | -0.0119 (inactive) | -0.0336 | -0.108 | 0.0499 | 0.416 | -0.0799 | 0.0533 (inactive) | 0.0425 | 13.7 (active) | 1.93 (inactive) | -0.055 (inactive) | 0.665 (inactive) | -0.0651 | 0.324 (inactive) | 1.03 (inactive) | 1.58 |
| O=c1cccc(-c2ccccc2)o1 | -0.299 | 0.423 (inactive) | 1.55 (inactive) | -0.723 (inactive) | 0.137 (inactive) | -0.386 | -0.204 | 0.0936 | 0.274 | -0.379 | -0.766 (inactive) | -0.0099 | 3.18 (inactive) | 0.578 (inactive) | -0.891 (inactive) | 0.611 (inactive) | -0.548 | 0.227 (inactive) | -1.81 (inactive) | -0.322 |
| C=C(COC)C(=O)CC[C@@H](OC(=O)c1ccccc1-c1ccccc1C(=O)O)c1ccc(CO)o1 | 1.24 | -7.58 (inactive) | 0.164 (inactive) | 8.29 (active) | 5.1 (inactive) | -0.517 | -0.188 | 1.67 | 0.404 | 1.91 | -0.448 (inactive) | -0.0032 | 0.508 (inactive) | 0.802 (inactive) | -2.11 (inactive) | 0.698 (inactive) | -1 | -3.41 (inactive) | -1.58 (inactive) | -3.07 |
| C[N+](C)(C)CCCC[C@@H]1NC(=O)[C@H]2C[C@@H](C(=O)O)[C@@H](c3cccc(OCCO)c3)N2C1=O | 1.93 | 0.0605 (inactive) | 0.308 (inactive) | -0.138 (inactive) | 0.629 (inactive) | 3.77 | 0.893 | 1.95 | 2.13 | 1.4 | -0.0215 (inactive) | 1.69 | 1.15 (inactive) | 0.729 (inactive) | -1.43 (inactive) | 0.252 (inactive) | 0.743 | 0.114 (inactive) | 0.0916 (inactive) | 0.986 |
| CCCCCCC#C[Si](O[C@H](c1ccccc1)c1cn([C@H](C)c2ccccc2)nn1)(C(C)C)C(C)C | -0.0509 | -0.658 (inactive) | 0.121 (inactive) | -0.127 (inactive) | 0.15 (inactive) | 0.247 | -0.361 | 0.381 | 1.26 | 0.573 | 2.21 (inactive) | -0.234 | 1.18 (inactive) | -0.0458 (inactive) | -0.0391 (inactive) | -0.0352 (inactive) | 0.138 | 0.054 (inactive) | -0.749 (inactive) | 0.268 |
| Cc1ccc(F)cc1S(=O)(=O)N[C@@H]1CCN(Cc2ccc(C(F)(F)F)cc2)C1 | -0.192 | -4.39 (inactive) | 1.2 (inactive) | 3.48 (inactive) | 0.777 (inactive) | -0.381 | -0.208 | -0.181 | 0.319 | 0.451 | -5.36 (inactive) | -0.152 | 4.85 (inactive) | 1.15 (inactive) | 0.129 (inactive) | 0.624 (inactive) | -0.147 | -0.344 (inactive) | -1.19 (inactive) | -2 |
